Data published in the supplement of paper PMC10849652.
Targets with a hit are over-represented here; the source holds about 7,900 in all. About 0.6% of all pairs of compound and target were hits.

Tests used:
Test in all cases: log2 fold change, soluble protein after heating vs DMSO (PISA); higher = thermal stabilisation; K562 cells, 10 uM, 30 min; active = over 0.2 and 3.5 SD of the protein, either way, in both replicates (recomputed)
[1] = compound: C1COCCN1CCN2C3=CC=CC=C3N=C2NC(=O)C4=CC(=CC=C4)[N+](=O)[O-] [IRAK-1-4 Inhibitor I]
Outline: (§1)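 Aliquots of K562 cells (2×10^6 cells/mL) treated with 10 μM compound for 30 min were heated for 3 min over 48°C-58°C. After pooling and extraction in PBS with 0.5% NP-40 at 4°C, soluble protein from a 21,000xg, 90 min spin was quantified by TMTpro 16plex LC-MS/MS with channel sums equalised. Thermal stability is expressed against control samples, from duplicates, as a log2 fold change.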

[2] = compound: C=CC(=O)N1CCC[C@@H](n2nc(-c3ccc(Oc4ccccc4)cc3)c3c(N)ncnc32)C1 [ibrutinib]
Outline: as §1

[3] = compound: CC(=O)c1cnc2ccc(-c3cc(Cl)c(O)c(Cl)c3)nc2c1N[C@H]1CC[C@H](CN(C)C)CC1
Outline: as §1

[4] = compound: CC(C)(C)Cn1c(N)nc2ccc(-c3[nH]c(C(C)(C)C)nc3-c3ccc(F)cc3)nc21 [ralimetinib]
Outline: as §1

[5] = compound: CC(C)(O)CC(=O)NCCn1ccc2ncnc(Nc3ccc(Oc4cccc(C(F)(F)F)c4)c(Cl)c3)c21
Outline: as §1

[6] = compound: CC(C)C1=C2N=C(C=C(N2N=C1)NCC3=CC=CC=C3)NCCCCCCN
Outline: as §1

[7] = compound: CC(C)C[C@@H](C=O)NC(=O)[C@H](CC(C)C)NC(=O)[C@H](CC(C)C)NC(=O)OCc1ccccc1
Outline: as §1

[8] = compound: CC(C)N(C[C@H]1O[C@@H](n2cnc3c(N)ncnc32)[C@H](O)[C@@H]1O)[C@H]1C[C@@H](CCc2nc3cc(C(C)(C)C)ccc3[nH]2)C1 [pinometostat]
Outline: as §1

[9] = compound: CC1=C(C(CC(=O)N1)C2=CC=C(C=C2)C(F)(F)F)C(=O)NC3=C(C=C4C(=C3)C=NN4)F
Outline: as §1

[10] = compound: CC1=C(C2=C(C=C1)C(=O)C3=CC=CC=C3N2CCCN)C
Outline: as §1

[11] = compound: CC1=C(C=C(C=C1)NC(=O)C2=CC(=CC=C2)C(C)(C)C#N)NC3=CC4=C(C=C3)N=CN(C4=O)C
Outline: as §1

[12] = compound: CC1=C(C=C(C=C1)NC(=O)C2=CC(=CC=C2)N(C)C)NC(=O)C3=CC=C(C=C3)O
Outline: as §1

[13] = compound: CC1=CC=C(C=C1)SC2=C3C=C(SC3=CN=C2)C(=O)N
Outline: as §1

[14] = compound: CC1=NC(=CC=C1)C2=C(N=C(N2)C(C)(C)C)C3=CC4=NC=CN=C4C=C3
Outline: as §1

[15] = compound: CCCCN(Cc1ccc(C(=O)NO)cc1)C(=O)Nc1ccccc1 [Nexturastat A]
Outline: as §1

[16] = compound: CCCS(=O)(=O)Nc1ccc(F)c(C(=O)c2c[nH]c3ncc(-c4ccc(Cl)cc4)cc23)c1F [vemurafenib]
Outline: as §1

[17] = compound: CCCS(=O)(=O)Nc1ccc(F)c(C(=O)c2c[nH]c3ncc(Cl)cc23)c1F
Outline: as §1

[18] = compound: CCCc1cc(C)[nH]c(=O)c1CNC(=O)c1cc(-c2ccnc(N3CCN(C)CC3)c2)cc2c1cnn2C(C)C
Outline: as §1

[19] = compound: CCN(CC)Cc1ccc2cc(COC(=O)Nc3ccc(C(=O)NO)cc3)ccc2c1 [givinostat]
Outline: as §1

[20] = compound: CCN(CCCOc1ccc2c(Nc3cc(CC(=O)Nc4cccc(F)c4)[nH]n3)ncnc2c1)CCOP(=O)(O)O [barasertib]
Outline: as §1

Measured: log2 fold change

UCHL5 isoform 3 (UniProt Q9Y5K5)
Sequence of UniProt Q9Y5K5 (Q9Y5K5 whole entry, looked up): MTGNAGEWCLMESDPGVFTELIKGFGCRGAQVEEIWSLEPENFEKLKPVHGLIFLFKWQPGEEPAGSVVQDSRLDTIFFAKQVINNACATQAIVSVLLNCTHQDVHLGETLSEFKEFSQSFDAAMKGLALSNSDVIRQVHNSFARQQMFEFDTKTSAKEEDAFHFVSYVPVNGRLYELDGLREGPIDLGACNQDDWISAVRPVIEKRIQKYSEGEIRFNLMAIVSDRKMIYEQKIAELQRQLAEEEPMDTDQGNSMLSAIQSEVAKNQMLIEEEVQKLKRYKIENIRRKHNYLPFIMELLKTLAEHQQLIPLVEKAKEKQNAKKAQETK
inactive: [1] -0.012 | [2] -0.222 | [3] -0.021 | [4] 0.006 | [5] -0.357 | [6] -0.143 | [7] 0.077 | [8] -0.044 | [9] 0.068 | [10] 0.028 | [11] -0.09 | [12] -0.145 | [13] 0.048 | [14] -0.213 | [15] 0.07 | [16] -0.02 | [17] 0.243 | [18] 0.047 | [19] 0.056 | [20] 0.048

TMEM161A (UniProt Q9NX61)
Sequence of UniProt Q9NX61 (Q9NX61 whole entry, looked up): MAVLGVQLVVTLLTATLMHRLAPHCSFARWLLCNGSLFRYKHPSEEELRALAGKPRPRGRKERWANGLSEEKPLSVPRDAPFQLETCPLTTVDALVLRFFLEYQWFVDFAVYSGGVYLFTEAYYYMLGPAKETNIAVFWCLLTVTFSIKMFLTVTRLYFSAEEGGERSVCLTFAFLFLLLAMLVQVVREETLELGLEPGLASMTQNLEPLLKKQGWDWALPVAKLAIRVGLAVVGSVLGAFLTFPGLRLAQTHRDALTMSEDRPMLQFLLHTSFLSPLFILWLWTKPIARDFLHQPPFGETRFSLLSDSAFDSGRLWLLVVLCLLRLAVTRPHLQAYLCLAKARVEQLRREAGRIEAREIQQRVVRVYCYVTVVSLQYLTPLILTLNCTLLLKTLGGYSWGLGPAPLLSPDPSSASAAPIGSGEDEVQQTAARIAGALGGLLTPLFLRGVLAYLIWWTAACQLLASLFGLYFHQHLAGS
inactive: [1] 0.03 | [2] -0.015 | [3] 0.045 | [4] -0.059 | [5] -0.17 | [7] -0.045 | [8] 0.121 | [9] -0.076 | [10] 0.071 | [11] -0.045 | [12] 0.12 | [13] 0.014 | [14] -0.012 | [15] -0.059 | [16] 0.045 | [17] 0.225 | [18] -0.048 | [19] 0.024 | [20] -0.017
active: [6] -0.395

USP25 isoform 3 (UniProt Q9UHP3)
inactive: [1] 0.002 | [2] -0.002 | [3] -0.019 | [4] -0.027 | [5] 0.015 | [6] 0.001 | [7] 0.052 | [8] 0.001 | [9] 0.043 | [10] 0.002 | [11] 0.004 | [12] 0.008 | [13] -0.009 | [14] 0.045 | [15] -0.029 | [16] 0.04 | [17] 0.027 | [18] 0.024 | [19] 0.015 | [20] 0.02

WDHD1 (UniProt O75717)
inactive: [1] -0.055 | [2] 0.006 | [3] -0.087 | [4] -0.038 | [5] -0.065 | [6] -0.125 | [7] 0 | [8] -0.03 | [9] -0.02 | [10] -0.063 | [11] 0.057 | [12] -0.043 | [13] 0.013 | [14] 0.072 | [15] -0.053 | [16] 0.066 | [17] 0.095 | [18] 0.022 | [19] 0.053 | [20] 0.055

TNFRSF8 (UniProt P28908)
Sequence of UniProt P28908 (P28908 whole entry, looked up): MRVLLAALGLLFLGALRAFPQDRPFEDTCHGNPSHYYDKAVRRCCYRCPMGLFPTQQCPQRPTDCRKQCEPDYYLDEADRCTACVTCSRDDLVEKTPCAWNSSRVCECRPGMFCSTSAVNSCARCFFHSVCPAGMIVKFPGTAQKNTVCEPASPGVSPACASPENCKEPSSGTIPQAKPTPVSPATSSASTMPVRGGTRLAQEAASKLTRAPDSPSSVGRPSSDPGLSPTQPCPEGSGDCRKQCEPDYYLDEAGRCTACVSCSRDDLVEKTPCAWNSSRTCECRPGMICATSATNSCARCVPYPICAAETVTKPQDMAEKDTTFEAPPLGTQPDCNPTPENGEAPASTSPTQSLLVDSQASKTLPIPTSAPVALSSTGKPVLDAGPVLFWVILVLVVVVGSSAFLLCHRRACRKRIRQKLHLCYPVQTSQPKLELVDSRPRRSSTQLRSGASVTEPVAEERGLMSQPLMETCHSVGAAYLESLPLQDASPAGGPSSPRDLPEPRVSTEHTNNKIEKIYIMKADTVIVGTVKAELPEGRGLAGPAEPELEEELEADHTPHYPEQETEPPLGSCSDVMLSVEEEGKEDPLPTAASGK
inactive: [1] 0.056 | [2] 0.046 | [3] 0.005 | [4] -0.143 | [5] 0.016 | [7] 0.074 | [8] -0.01 | [9] 0.003 | [10] -0.022 | [11] -0.047 | [12] 0.01 | [13] -0.076 | [14] -0.005 | [15] 0.008 | [16] -0.028 | [17] -0.015 | [18] 0.031 | [19] -0.007 | [20] -0.006
active: [6] 0.219

UBE2E3 (UniProt Q969T4)
inactive: [1] 0.106 | [2] -0.059 | [3] -0.027 | [4] 0.069 | [5] -0.046 | [6] -0.08 | [7] -0.039 | [8] 0.096 | [9] -0.019 | [10] 0.066 | [11] 0.028 | [12] -0.059 | [13] 0.053 | [14] 0.08 | [15] -0.098 | [16] -0.013 | [17] 0.08 | [18] 0.022 | [19] 0.116 | [20] 0.013

TSFM (UniProt P43897)
inactive: [1] -0.065 | [2] -0.134 | [3] -0.067 | [4] 0.011 | [5] -0.254 | [6] 0.069 | [7] -0.058 | [8] -0.08 | [9] -0.066 | [10] 0.258 | [11] 0.253 | [12] -0.167 | [13] 0.021 | [14] 0.11 | [15] -0.057 | [16] 0.08 | [17] 0.034 | [18] 0.181 | [19] 0.041 | [20] 0.075

WDR7 (UniProt Q9Y4E6)
active: [6] -0.429
inactive: [1] -0.112 | [2] -0.027 | [3] -0.078 | [4] 0.067 | [5] -0.141 | [7] 0.1 | [8] 0.062 | [9] 0.029 | [10] 0.122 | [11] -0.029 | [12] -0.008 | [13] -0.016 | [14] -0.025 | [15] -0.216 | [16] 0.091 | [17] 0.083 | [18] 0.202 | [19] 0.067 | [20] 0.03

TRAPPC13 isoform 5 (UniProt A5PLN9)
inactive: [1] -0.06 | [2] -0.047 | [3] -0.121 | [4] -0.048 | [5] -0.093 | [6] -0.014 | [7] 0.026 | [8] 0.033 | [9] -0.06 | [10] -0.047 | [11] 0.022 | [12] 0.008 | [13] 0.006 | [14] 0.043 | [15] 0.024 | [16] 0.074 | [17] 0.113 | [18] 0.095 | [19] 0.025 | [20] 0.002

UTP4 (UniProt Q969X6)
Sequence of UniProt Q969X6 (Q969X6 whole entry, looked up): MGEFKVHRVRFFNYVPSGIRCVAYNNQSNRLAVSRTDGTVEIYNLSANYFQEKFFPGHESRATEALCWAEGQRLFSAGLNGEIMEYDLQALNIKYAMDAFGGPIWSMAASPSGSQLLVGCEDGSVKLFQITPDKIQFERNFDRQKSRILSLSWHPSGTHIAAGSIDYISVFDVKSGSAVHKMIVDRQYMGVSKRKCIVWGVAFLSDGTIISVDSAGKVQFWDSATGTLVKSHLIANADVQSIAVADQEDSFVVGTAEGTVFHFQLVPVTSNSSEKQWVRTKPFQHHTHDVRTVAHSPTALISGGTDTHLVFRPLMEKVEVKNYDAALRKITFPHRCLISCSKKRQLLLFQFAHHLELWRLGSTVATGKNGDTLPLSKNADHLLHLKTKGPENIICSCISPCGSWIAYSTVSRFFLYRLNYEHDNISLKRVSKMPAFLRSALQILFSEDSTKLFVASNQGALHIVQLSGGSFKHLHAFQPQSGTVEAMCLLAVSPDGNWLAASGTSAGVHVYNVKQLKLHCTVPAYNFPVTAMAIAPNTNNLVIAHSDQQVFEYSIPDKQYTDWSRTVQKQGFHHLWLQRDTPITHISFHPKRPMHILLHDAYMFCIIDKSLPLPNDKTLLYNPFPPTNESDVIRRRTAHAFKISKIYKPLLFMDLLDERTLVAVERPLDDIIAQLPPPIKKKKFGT
inactive: [1] 0.003 | [2] 0.002 | [3] 0.02 | [4] -0.07 | [5] 0.045 | [7] -0.014 | [8] -0.017 | [9] -0.019 | [11] -0.036 | [12] 0.029 | [13] 0.009 | [14] -0.007 | [15] -0.06 | [16] -0.028 | [17] -0.021 | [18] -0.019 | [19] -0.033 | [20] -0.005
active: [6] 0.233 | [10] 0.343

WDR46 (UniProt O15213)
Sequence of UniProt O15213 (O15213 whole entry, looked up): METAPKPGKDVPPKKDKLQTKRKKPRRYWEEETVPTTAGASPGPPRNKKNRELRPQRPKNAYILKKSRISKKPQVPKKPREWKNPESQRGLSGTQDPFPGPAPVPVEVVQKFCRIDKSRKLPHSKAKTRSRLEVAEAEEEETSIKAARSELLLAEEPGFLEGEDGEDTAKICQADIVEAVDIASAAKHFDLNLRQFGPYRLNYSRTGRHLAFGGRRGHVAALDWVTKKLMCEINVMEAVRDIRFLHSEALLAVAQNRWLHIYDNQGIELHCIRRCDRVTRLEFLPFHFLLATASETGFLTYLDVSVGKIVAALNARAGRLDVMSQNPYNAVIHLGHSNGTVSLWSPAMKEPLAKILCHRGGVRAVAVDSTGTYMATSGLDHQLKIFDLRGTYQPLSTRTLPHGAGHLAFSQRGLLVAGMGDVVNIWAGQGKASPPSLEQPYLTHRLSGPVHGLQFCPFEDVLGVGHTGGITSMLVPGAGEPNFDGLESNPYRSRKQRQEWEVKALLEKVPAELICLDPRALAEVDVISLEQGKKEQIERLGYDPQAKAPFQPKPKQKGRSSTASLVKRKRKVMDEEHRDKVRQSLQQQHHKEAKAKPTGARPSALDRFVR
inactive: [1] -0.159 | [2] 0.099 | [3] 0.15 | [4] 0.175 | [5] 0.066 | [6] 0.192 | [7] 0.154 | [8] 0.242 | [9] 0.033 | [10] -0.382 | [11] 0.039 | [12] -0.021 | [13] -0.001 | [14] -0.102 | [15] 0.216 | [16] -0.135 | [17] -0.026 | [18] 0.136 | [19] -0.05 | [20] -0.064

VPS52 (UniProt Q8N1B4)
Sequence of UniProt Q8N1B4 (Q8N1B4 whole entry, looked up): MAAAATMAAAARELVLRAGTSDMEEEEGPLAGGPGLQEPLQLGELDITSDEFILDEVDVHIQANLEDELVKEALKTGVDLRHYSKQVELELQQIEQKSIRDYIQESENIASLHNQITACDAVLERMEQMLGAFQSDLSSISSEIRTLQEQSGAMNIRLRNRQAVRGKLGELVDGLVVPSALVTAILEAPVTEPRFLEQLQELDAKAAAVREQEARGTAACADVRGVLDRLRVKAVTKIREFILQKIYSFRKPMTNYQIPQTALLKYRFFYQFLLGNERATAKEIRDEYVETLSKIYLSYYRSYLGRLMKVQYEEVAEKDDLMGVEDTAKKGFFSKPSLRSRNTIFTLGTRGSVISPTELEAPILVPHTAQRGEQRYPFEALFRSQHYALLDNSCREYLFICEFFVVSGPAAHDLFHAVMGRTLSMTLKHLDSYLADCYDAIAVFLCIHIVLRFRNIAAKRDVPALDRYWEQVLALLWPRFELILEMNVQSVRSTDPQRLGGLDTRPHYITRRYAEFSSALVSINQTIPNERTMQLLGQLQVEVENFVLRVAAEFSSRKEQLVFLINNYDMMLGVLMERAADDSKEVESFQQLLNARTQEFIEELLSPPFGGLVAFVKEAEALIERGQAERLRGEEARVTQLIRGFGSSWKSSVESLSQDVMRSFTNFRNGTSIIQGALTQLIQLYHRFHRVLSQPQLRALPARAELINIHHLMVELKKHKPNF
inactive: [1] -0.057 | [2] 0.068 | [3] 0 | [4] 0.05 | [5] -0.161 | [6] -0.02 | [7] 0.088 | [8] 0.048 | [9] -0.018 | [10] 0.142 | [11] -0.071 | [12] -0.001 | [13] -0.009 | [14] 0.005 | [15] 0.079 | [16] 0.023 | [17] 0.006 | [18] 0.048 | [19] -0.004 | [20] 0.054

XRCC5 (UniProt P13010)
active: [6] -0.505
inactive: [1] -0.264 | [2] -0.104 | [3] -0.214 | [4] 0.083 | [5] -0.175 | [7] 0.126 | [8] -0.01 | [9] 0 | [10] -0.065 | [11] 0.073 | [12] -0.08 | [13] 0.044 | [14] 0.143 | [15] 0.033 | [16] 0.115 | [17] 0.189 | [18] 0.109 | [19] 0.234 | [20] 0.143

TMEM192 (UniProt Q8IY95)
inactive: [1] 0.047 | [2] -0.014 | [3] -0.012 | [4] 0.025 | [5] 0.004 | [7] 0.029 | [8] 0.051 | [9] -0.004 | [10] -0.019 | [11] 0.013 | [12] -0.032 | [13] 0.026 | [14] -0.028 | [15] 0.004 | [16] -0.006 | [17] -0.026 | [18] -0.014 | [19] -0.038 | [20] -0.005
active: [6] -0.481

TP53BP1 isoform 2 (UniProt Q12888)
active: [10] -0.337
inactive: [1] -0.059 | [2] -0.046 | [3] -0.002 | [4] 0.056 | [5] -0.024 | [6] -0.089 | [7] 0.019 | [8] 0.021 | [9] 0.003 | [11] -0.02 | [12] -0.032 | [13] 0 | [14] -0.022 | [15] 0.045 | [16] 0 | [17] 0.02 | [18] 0.056 | [19] 0.019 | [20] 0.022

TRAPPC8 (UniProt Q9Y2L5)
Sequence of UniProt Q9Y2L5 (Q9Y2L5 whole entry, looked up): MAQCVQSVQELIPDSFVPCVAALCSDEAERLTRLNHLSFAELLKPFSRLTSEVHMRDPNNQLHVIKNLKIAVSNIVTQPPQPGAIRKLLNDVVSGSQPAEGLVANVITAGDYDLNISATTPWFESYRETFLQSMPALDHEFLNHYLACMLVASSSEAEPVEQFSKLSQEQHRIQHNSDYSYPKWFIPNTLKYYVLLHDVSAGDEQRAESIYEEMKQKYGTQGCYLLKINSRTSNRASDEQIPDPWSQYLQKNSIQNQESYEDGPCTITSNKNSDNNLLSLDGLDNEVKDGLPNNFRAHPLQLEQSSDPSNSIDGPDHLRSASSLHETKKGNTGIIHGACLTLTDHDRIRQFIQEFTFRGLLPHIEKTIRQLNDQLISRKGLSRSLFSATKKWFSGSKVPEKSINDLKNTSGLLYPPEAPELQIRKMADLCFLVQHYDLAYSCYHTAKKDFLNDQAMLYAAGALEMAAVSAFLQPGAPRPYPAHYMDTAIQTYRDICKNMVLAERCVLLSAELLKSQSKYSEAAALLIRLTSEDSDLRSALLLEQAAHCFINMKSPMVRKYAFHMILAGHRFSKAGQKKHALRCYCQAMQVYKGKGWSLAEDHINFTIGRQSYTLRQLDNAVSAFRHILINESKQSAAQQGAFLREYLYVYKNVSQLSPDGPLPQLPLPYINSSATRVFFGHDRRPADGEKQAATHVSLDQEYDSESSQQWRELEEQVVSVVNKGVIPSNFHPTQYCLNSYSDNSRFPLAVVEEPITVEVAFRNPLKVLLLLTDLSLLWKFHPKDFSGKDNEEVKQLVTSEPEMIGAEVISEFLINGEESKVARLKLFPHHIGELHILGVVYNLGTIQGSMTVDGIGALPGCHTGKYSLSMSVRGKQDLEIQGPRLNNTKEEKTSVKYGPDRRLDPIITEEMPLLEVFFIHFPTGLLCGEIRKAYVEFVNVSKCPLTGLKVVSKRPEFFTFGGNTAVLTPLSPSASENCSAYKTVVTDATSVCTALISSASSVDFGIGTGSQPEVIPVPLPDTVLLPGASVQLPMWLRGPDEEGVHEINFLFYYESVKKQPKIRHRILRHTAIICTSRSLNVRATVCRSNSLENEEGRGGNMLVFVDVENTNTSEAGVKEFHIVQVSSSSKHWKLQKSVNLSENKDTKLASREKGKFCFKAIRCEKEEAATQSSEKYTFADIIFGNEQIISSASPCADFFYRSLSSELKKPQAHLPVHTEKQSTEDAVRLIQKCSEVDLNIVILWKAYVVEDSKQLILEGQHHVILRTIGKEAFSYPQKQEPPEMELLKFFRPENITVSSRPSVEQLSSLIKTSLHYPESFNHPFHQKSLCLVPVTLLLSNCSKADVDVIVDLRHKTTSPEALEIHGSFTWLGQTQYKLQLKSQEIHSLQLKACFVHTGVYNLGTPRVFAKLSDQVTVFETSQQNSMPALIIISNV
inactive: [1] -0.02 | [2] 0.015 | [3] -0.02 | [4] 0.011 | [5] -0.056 | [6] -0.071 | [7] 0.044 | [8] 0.072 | [9] 0.002 | [10] 0.003 | [11] 0.079 | [12] -0.036 | [13] -0.009 | [14] -0.022 | [15] 0.024 | [16] 0.026 | [17] 0.066 | [18] 0.012 | [19] 0.066 | [20] 0.033
